Assay outcomes from PubChem.
Sampled rows, rich in hits. Any-hit rate of the full collection: about 17%.
DT40 TDP1 CPT – DT40-hTDP1 cell growth loss with CPT | chicken DT40 Tdp1-/-;hTDP1 cells + 20 nM CPT, ATP luminescence, 48 h | Potency, µM (top dose mostly 46.2 µM), actives largely listed as inhibitors | hit rate 12% among 420,000 | AID 686979; note: nearly all actives have a fitted effect of over 55% in size
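Cell growth measured by CellTiter-Glo luminescence after a minimum 48 h, 37 C compound exposure with 20 nM CPT in Tdp1-knockout DT40 cells stably expressing hTDP1, seeded 400/well; qHTS titration format.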
TDP1 cell noCPT – qHTS for Inhibitors of human tyrosyl-DNA phosphodiesterase 1 (TDP1): qHTS in cells in absence of CPT; DT40 Tdp1-/- hTDP1 cells, no CPT, ATP luminescence, 48 h; Potency, µM (series often up to 46.2 µM), hits mostly inhibitors; hit rate 15% among 420,000; AID 686978, 2013; note: nearly all actives have a fitted effect of over 55% in size
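Cells were dispensed at 400 per well, compounds added by pin tool, plates incubated ≥48 hr at 37 °C, then CellTiter-Glo added for 30 min at room temperature before luminescence reading. Line: DT40 Tdp1-/- complemented with hTDP1; camptothecin omitted.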
ClpP mod – qHTS Assay for Activators of ClpP | purified B. subtilis ClpP, FRET peptide cleavage, 20 min | Potency, µM (top dose mostly 57.5 µM) | hit rate 1.9% among 340,000 | AID 651965, 2013; active = well fitted falling curve with a large enough effect; inconclusive = small, poorly fitted or top-dose-only effect; inactive = no such curve, though single readings can be large or run the other way; note: the source files actives as falling curves though it sought activators and does not explain the sign; nearly all actives have a fitted effect of over 65% in size
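Buffer: 100 mM Tris/HCl pH8, 100 mM KCl, 0.05% low protease BSA, 2.5% glycerol, 0.01% Tween-20. ClpP 10 microg/mL final; 20 min RT; delta FRET normalized to ADEP and DMSO controls.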
TDP1 block – TDP1 (human) enzyme inhibition; Q9NUW8; recombinant TDP1, AlphaScreen DNA substrate cleavage; Potency, µM (top dose mostly 130 µM), actives largely listed as inhibitors; hit rate 0.28% among 350,000; note: nearly all actives have a fitted effect of over 40% in size
Target sequence (Q9NUW8 whole entry, looked up): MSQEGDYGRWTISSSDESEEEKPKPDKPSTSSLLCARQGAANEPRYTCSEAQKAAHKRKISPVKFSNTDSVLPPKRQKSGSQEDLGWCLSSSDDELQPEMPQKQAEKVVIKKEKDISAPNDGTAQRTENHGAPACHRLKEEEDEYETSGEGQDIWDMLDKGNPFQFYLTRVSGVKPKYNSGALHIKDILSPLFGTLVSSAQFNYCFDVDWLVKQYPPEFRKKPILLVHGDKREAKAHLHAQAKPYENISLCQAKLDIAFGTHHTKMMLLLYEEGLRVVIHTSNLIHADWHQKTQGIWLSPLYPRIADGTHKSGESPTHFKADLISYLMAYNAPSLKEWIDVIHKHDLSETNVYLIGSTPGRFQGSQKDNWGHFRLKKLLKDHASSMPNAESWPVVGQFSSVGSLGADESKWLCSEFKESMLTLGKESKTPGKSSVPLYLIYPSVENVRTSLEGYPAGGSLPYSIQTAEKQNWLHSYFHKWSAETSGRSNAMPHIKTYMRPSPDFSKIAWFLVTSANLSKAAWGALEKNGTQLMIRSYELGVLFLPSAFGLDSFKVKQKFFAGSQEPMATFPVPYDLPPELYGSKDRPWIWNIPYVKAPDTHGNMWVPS
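Here, a 5' biotin and 3' phosphotyrosine-FITC DNA oligonucleotide reports Tdp1 activity: intact substrate bridges AlphaScreen beads, while cleavage leaves a 3' phosphate and drops signal. All incubations at room temperature.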
Each line names hits and unclear results; the compound was inactive in the other large screens. Unless noted, calls come from the whole dose curve; as a rule, active = well fitted curve in the direction sought with a large enough effect; inconclusive = small, poorly fitted or top-dose-only effect, or another doubt; inactive = no such curve, though single readings can be large; an effect the other way counts as inactive or inconclusive.

Cc1cccc(Nc2nnc(-c3ccc(N4CCOCC4)c([N+](=O)[O-])c3)c3ccccc23)c1	DT40 TDP1 CPT inconclusive, TDP1 cell noCPT 18.4µM (no result: ClpP mod)
COc1ccc(OC)c(NC(=O)Nc2ccc(O)c3ccccc23)c1	DT40 TDP1 CPT 2.59µM, TDP1 cell noCPT 4.61µM (no result: ClpP mod, TDP1 block)
Cc1ccccc1OCCn1cc(C(=O)c2ccco2)c2ccccc21	DT40 TDP1 CPT inconclusive, TDP1 cell noCPT 23µM
COC(=O)c1ccc(N2CCN(C)CC2)c(NC(=O)COc2ccccc2Cl)c1	DT40 TDP1 CPT 21µM, TDP1 cell noCPT 23µM (no result: ClpP mod, TDP1 block)
Cc1ccc(-c2[nH]ncc2CNCc2ccc(CN(C)C)cc2)cc1	DT40 TDP1 CPT 13µM, TDP1 cell noCPT 22µM
COc1cc(OC)cc(C2=Cc3ccccc3C(CC(=O)c3ccco3)N2c2ccc(-c3ccc(C(N)=O)cc3)cc2)c1 (configuration not stated)	DT40 TDP1 CPT inconclusive, TDP1 cell noCPT inconclusive (no result: TDP1 block)
CSCC[C@H](NC(=O)[C@@H]1Cc2ccccc2CN1)C(=O)Nc1ccc2c(c1)OCCO2	none
Cc1cc(C)c(C(=O)Nc2ccc(Br)c(C(F)(F)F)c2)c(C)c1	DT40 TDP1 CPT 16µM, TDP1 cell noCPT 12µM
CCCC(=O)Oc1ccccc1C1SCc2cc(C)c(C)cc2CS1	DT40 TDP1 CPT 18µM, TDP1 cell noCPT 26µM
COc1cccc(NC(=O)CN(C)C(=O)c2ccc(OCC3CCCO3)cc2)c1 (configuration not stated)	none
CCN(CC)c1ccc(/C=N/NC(=O)CN2CCCc3ccccc32)cc1	DT40 TDP1 CPT inconclusive, TDP1 cell noCPT inconclusive
CCC1CN(Cc2ccc(COC)o2)Cc2cc(OC)ccc2O1 (configuration not stated)	none (no result: ClpP mod, TDP1 block)
COC(=O)c1ccc(NC(=O)CSc2cn(CC(=O)N3CCCCC3)c3ccccc23)cc1	DT40 TDP1 CPT 21µM, TDP1 cell noCPT inconclusive
Cc1ccc2c(c1)c(=O)c(C(=O)c1ccncc1)cn2CC(=O)Nc1ccccc1Cl	none
CCc1ccc2[nH]c(=O)c(CN(CCCN3CCOCC3)C(=O)Nc3ccccc3)cc2c1	DT40 TDP1 CPT 23µM, TDP1 cell noCPT 21µM
COc1cc(/C=C2/NC(=O)N(CC(=O)Nc3ccc(C)cc3)C2=O)ccc1Oc1ccc([N+](=O)[O-])cn1	DT40 TDP1 CPT inconclusive
CCCC(C(=O)Nc1ccc2c(C)cc(=O)oc2c1)c1ccccc1 (configuration not stated)	DT40 TDP1 CPT 26µM, TDP1 cell noCPT inconclusive
CCOC(=O)C(CCc1ccccc1)NC(C)C(=O)N1Cc2cc(OC)c(OC)cc2CC1C(=O)O (configuration not stated)	none (no result: DT40 TDP1 CPT, TDP1 cell noCPT, ClpP mod)
Cc1ccc(-c2ccc(=O)n(Cc3c(F)cccc3Cl)n2)cc1	DT40 TDP1 CPT inconclusive, TDP1 cell noCPT 18µM (no result: TDP1 block)
Cn1c(=O)c2c(-c3ccccc3Cl)n(Cc3ccc(Cl)cc3)cc2n(C)c1=O	DT40 TDP1 CPT 8.2µM, TDP1 cell noCPT 6.5µM, ClpP mod 25µM
COc1ccc(/C=N/n2cc(-c3ccc(OC)cc3)nc2N)cc1	DT40 TDP1 CPT inconclusive, TDP1 cell noCPT inconclusive
CC(C)c1ccccc1NC(=S)NC(C)c1ccccc1 (configuration not stated)	DT40 TDP1 CPT inconclusive, TDP1 cell noCPT 16µM (no result: ClpP mod)
Cc1onc(-c2ccccc2)c1C(=O)N/N=C(\N)COc1ccc(Cl)cc1	DT40 TDP1 CPT 16µM, TDP1 cell noCPT inconclusive
Cc1ccc(C)c(NC(=O)CN(C)C(=O)CN2C(=O)NC3(CCc4ccccc43)C2=O)c1 (configuration not stated)	DT40 TDP1 CPT 9.2µM, TDP1 cell noCPT 8.2µM
O=C(Cc1ccc(Br)cc1)OCC(=O)c1ccc[nH]1	none
CCN(CC)C(=O)c1sc2c(c1C)c(=O)n(-c1ccc(Cl)c(Cl)c1)c(=O)n2Cc1cc(=O)n2ccccc2n1	TDP1 cell noCPT inconclusive, ClpP mod inconclusive
CCc1ccc(CN2CCC(Oc3ccc(C(=O)N4CCCCC4)cc3)CC2)cc1	DT40 TDP1 CPT inconclusive, TDP1 cell noCPT 14.6µM
CC(C)C[C@@H](CC(=O)N[C@@H](CCCN)CC(=O)N[C@@H]1CCCC[C@H]1C(=O)N[C@H](CC(=O)N[C@@H](CCC(=O)O)CC(=O)O)CC(C)C)NC(=O)[C@@H]1CCCC[C@H]1N	none (no result: DT40 TDP1 CPT, TDP1 cell noCPT, ClpP mod)
c1csc(-c2nc3ccccc3[nH]2)c1	none
CCN(c1ccccc1)S(=O)(=O)c1cccc(C(=O)NCC(c2ccc(OC)cc2)N2CCCCC2)c1 (configuration not stated)	DT40 TDP1 CPT 18µM, TDP1 cell noCPT 8.2µM (no result: TDP1 block)
COc1ccccc1NC(=O)/C(C#N)=C/C=C/c1ccco1	DT40 TDP1 CPT 1.3µM, TDP1 cell noCPT 1.2µM
CC1CCN(CCCNC(=O)c2cc(Sc3ccc(F)cc3)nc3ccccc23)CC1	DT40 TDP1 CPT 23µM, TDP1 cell noCPT inconclusive
CCc1cc(C(=O)N2CCN(C(=O)c3ccccc3)CC2)sc1C	TDP1 cell noCPT inconclusive
COc1cccc(C(=O)NC(=S)Nc2ccc(N3CCCC3)cc2)c1	DT40 TDP1 CPT inconclusive, TDP1 cell noCPT 16µM
O=C(/C=C/c1cn(CC(O)CN2CCCCCC2)c2ccccc12)c1ccc(Br)cc1 (configuration not stated)	DT40 TDP1 CPT 16µM, TDP1 cell noCPT 13µM
CN(Cc1cnc2ccccn12)C1CCN(c2cccc(NC(=O)c3cccnc3)c2)CC1	TDP1 cell noCPT inconclusive (no result: ClpP mod, TDP1 block)
O=c1[nH]c(SCC2CCCCO2)nc2ccccc12 (configuration not stated)	DT40 TDP1 CPT inconclusive
Cc1cc(=O)c(C(=O)NCCc2ccccn2)c2n1-c1ccccc1SC(c1cccs1)C2 (configuration not stated)	none (no result: ClpP mod, TDP1 block)
CCc1ccccc1S(=O)(=O)Cc1ccc(C(=O)N2CCN(c3ccccc3OC)CC2)o1	DT40 TDP1 CPT 8.2µM, TDP1 cell noCPT 13µM
CCc1ccc(N2C(=O)CS(=O)(=O)C23C(=O)N(Cc2ccccc2)c2ccccc23)cc1 (configuration not stated)	DT40 TDP1 CPT inconclusive, TDP1 cell noCPT inconclusive
Cc1cc(C(=O)N/N=C/c2ccc(O)c(O)c2O)c(C)n1-c1ccccc1	DT40 TDP1 CPT 4.6µM, TDP1 cell noCPT 3.3µM
COc1cc(N=Nc2ccc(Br)cc2)cc(C=O)c1O	DT40 TDP1 CPT 5.17µM, TDP1 cell noCPT 4.61µM (no result: TDP1 block)
C=CCn1c(NCCO)nc2c1c(=O)n(C)c(=O)n2C	DT40 TDP1 CPT inconclusive, TDP1 cell noCPT inconclusive
CCOC(=O)c1c(CSCc2ccccc2)oc2ccc(O)c(CN(C)C)c12	DT40 TDP1 CPT 15µM, TDP1 cell noCPT 16µM (no result: ClpP mod)
Cc1cc(NC(=O)CS(=O)(=O)c2cn(Cc3cccc(Br)c3)c3ccccc23)no1	DT40 TDP1 CPT 25.9µM, TDP1 cell noCPT inconclusive (no result: TDP1 block)
CCOC(=O)c1nnn(-c2nc(N(C)C)nc(N(C)C)n2)c1C	none (no result: ClpP mod)
O=C(CCl)N1N=C(c2ccco2)CC1c1ccco1 (configuration not stated)	DT40 TDP1 CPT 9.2µM, TDP1 cell noCPT 13µM (no result: ClpP mod)
Cc1c(Cl)cccc1N1C(=O)CC(Sc2ccccc2N)C1=O (configuration not stated)	DT40 TDP1 CPT inconclusive, TDP1 cell noCPT inconclusive (no result: TDP1 block)
Cc1ccc(C(=O)NCc2ccco2)cc1	TDP1 block 3.2µM
CC1OCC23CC[C@@]4(C)CCC(C)(C)C[C@H]4[C@]2(C)CCC12C3CC[C@@]1(C)C2C(=O)CC(=O)[C@@H]1C (some centres not stated)	none (no result: ClpP mod)
Fc1ccccc1N1CC(c2ccccc2)C(c2cccs2)=N1 (configuration not stated)	TDP1 cell noCPT inconclusive, ClpP mod 16µM (no result: TDP1 block)
CCOc1ccc(NC(=O)Cn2c(=O)n(Cc3ccccc3)c(=O)c3sc4ccccc4c32)cc1	DT40 TDP1 CPT 6.51µM, TDP1 cell noCPT 9.2µM, ClpP mod inconclusive
COCC(=O)N1CCC2(CC1)CN(c1ccccc1)C2	DT40 TDP1 CPT inconclusive (no result: ClpP mod, TDP1 block)
Cc1cc(C)c(S(=O)(=O)N(C)CC(=O)N2CCCC2)c(C)c1	TDP1 cell noCPT inconclusive (no result: TDP1 block)
